Source: the supplement of paper PMC3616981
± gives the standard deviation of the averaged measurements.

compound: CC(C)c1cccc(C(C)C)c1N1C(=O)c2ccc(O)cc2C1=O; test: BioMAP readout fold decrease vs vehicle (vehicle/treated); higher = stronger decrease of the readout vs vehicle (values <1 mean increase); conditions: 1.48 µM
Method: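 BioSeek BioMAP human primary cell (co-)culture systems (3C, 4H, LPS, SAg, BE3C, CASM3C, hDFCGF, KF3CT) treated with 5HPP-33 at 1.48, 4.44, 13.3 and 40 µM. Read-outs are protein levels by ELISA, proliferation and SRB total protein. Duplicate rows per assay are averaged as replicates. Tested in ToxCast Phase II for this study; exposure time not stated.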
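Note: Co-cultures of keratinocytes, bronchial epithelial and smooth muscle cells, fibroblasts, HUVECs and PBMCs under stimuli like LPS, TNF-α, IFN-γ, IL-1β, TGF-β or EGF, SRB reflecting cytotoxicity.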

| Target | BioMAP readout fold decrease |
| --- | --- |
| 4H_Eotaxin3 | 0.9561 ± 0.0065 |
| LPS_IL8 | 1.07 ± 0.0052 |
| LPS_MCP1 | 1.03 ± 0.028 |
| hDFCGF_SRB | 1 ± 0.034 |
| CASM3C_MIG | 0.9799 ± 0.0029 |
| SAg_MCP1 | 1.08 ± 0.023 |
| CASM3C_IL6 | 0.923 ± 0.002 |
| LPS_Eselectin | 1.07 ± 0.019 |
| LPS_IL1a | 0.781 ± 0.039 |
| CASM3C_TissueFactor | 1.0008 ± 0.00028 |
| LPS_SRB | 0.935 ± 0.012 |
| hDFCGF_IL8 | 1.03 ± 0.018 |
| 3C_MIG | 1.004 ± 0.0083 |
| 3C_IL8 | 0.994 ± 0.019 |
| CASM3C_MCSF | 1.06 ± 0.033 |
| BE3C_tPA | 0.995 ± 0.012 |

| Target | BioMAP readout fold decrease |
| --- | --- |
| KF3CT_IP10 | 0.9935 ± 0.0028 |
| CASM3C_Thrombomodulin | 0.989 ± 0.031 |
| BE3C_PAI1 | 1.18 ± 0.056 |
| SAg_Eselectin | 1.14 ± 0.027 |
| SAg_CD69 | 1.13 ± 0.076 |
| LPS_MCSF | 1.081 ± 0.0067 |
| 3C_Thrombomodulin | 1.06 ± 0.032 |
| BE3C_MMP1 | 1.073 ± 0.0092 |
| LPS_VCAM1 | 1.14 ± 0.055 |
| KF3CT_MMP9 | 0.991 ± 0.0099 |
| CASM3C_Proliferation | 1.11 ± 0.024 |
| BE3C_uPAR | 1.02 ± 0.013 |
| CASM3C_SAA | 1.02 ± 0.09 |
| 4H_Pselectin | 0.965 ± 0.074 |
| CASM3C_MCP1 | 1.07 ± 0.045 |

same assay, conditions: 4.44 µM

| Target | BioMAP readout fold decrease |
| --- | --- |
| 4H_Eotaxin3 | 0.875 ± 0.022 |
| LPS_IL8 | 0.942 ± 0.0096 |
| LPS_MCP1 | 1.01 ± 0.012 |
| hDFCGF_SRB | 0.959 ± 0.0096 |
| CASM3C_MIG | 0.9517 ± 0.009 |
| SAg_MCP1 | 0.997 ± 0.021 |
| CASM3C_IL6 | 0.9348 ± 0.0071 |
| LPS_Eselectin | 1.17 ± 0.034 |
| LPS_IL1a | 0.8356 ± 0.0034 |
| CASM3C_TissueFactor | 1.023 ± 0.0054 |
| LPS_SRB | 1.032 ± 0.0086 |
| hDFCGF_IL8 | 0.964 ± 0.017 |
| 3C_MIG | 1.01 ± 0.0047 |
| 3C_IL8 | 0.925 ± 0.011 |
| CASM3C_MCSF | 1.14 ± 0.044 |
| BE3C_tPA | 0.805 ± 0.042 |

| Target | BioMAP readout fold decrease |
| --- | --- |
| KF3CT_IP10 | 1.06 ± 0.035 |
| CASM3C_Thrombomodulin | 0.942 ± 0.049 |
| BE3C_PAI1 | 1.236 ± 0.012 |
| SAg_Eselectin | 1.02 ± 0.041 |
| SAg_CD69 | 1.24 ± 0.035 |
| LPS_MCSF | 1.32 ± 0.11 |
| 3C_Thrombomodulin | 0.9983 ± 0.0097 |
| BE3C_MMP1 | 1.01 ± 0.017 |
| LPS_VCAM1 | 1.55 ± 0.14 |
| KF3CT_MMP9 | 1.17 ± 0.028 |
| CASM3C_Proliferation | 1.58 ± 0.054 |
| BE3C_uPAR | 1.0603 ± 0.00083 |
| CASM3C_SAA | 1.12 ± 0.018 |
| 4H_Pselectin | 1.09 ± 0.095 |
| CASM3C_MCP1 | 1.137 ± 0.0029 |

same assay, conditions: 13.3 µM

| Target | BioMAP readout fold decrease |
| --- | --- |
| 4H_Eotaxin3 | 1.02 ± 0.032 |
| LPS_IL8 | 0.805 ± 0.015 |
| LPS_MCP1 | 1.02 ± 0.016 |
| hDFCGF_SRB | 1.19 ± 0.017 |
| CASM3C_MIG | 0.96395 ± 0.0005 |
| SAg_MCP1 | 0.892 ± 0.0095 |
| CASM3C_IL6 | 0.8611 ± 0.001 |
| LPS_Eselectin | 1.24 ± 0.012 |
| LPS_IL1a | 0.965 ± 0.057 |
| CASM3C_TissueFactor | 1.04 ± 0.026 |
| LPS_SRB | 1.277 ± 0.0063 |
| hDFCGF_IL8 | 0.8858 ± 0.0045 |
| 3C_MIG | 1 ± 0.012 |
| 3C_IL8 | 0.7655 ± 0.0039 |
| CASM3C_MCSF | 1.03 ± 0.035 |
| BE3C_tPA | 1.1 ± 0.071 |

| Target | BioMAP readout fold decrease |
| --- | --- |
| KF3CT_IP10 | 1.39 ± 0.016 |
| CASM3C_Thrombomodulin | 0.956 ± 0.031 |
| BE3C_PAI1 | 1.5 ± 0.03 |
| SAg_Eselectin | 1.14 ± 0.087 |
| SAg_CD69 | 1.52 ± 0.077 |
| LPS_MCSF | 1.686 ± 0.0043 |
| 3C_Thrombomodulin | 0.939 ± 0.01 |
| BE3C_MMP1 | 0.9184 ± 0.0038 |
| LPS_VCAM1 | 2.13 ± 0.16 |
| KF3CT_MMP9 | 1.45 ± 0.081 |
| CASM3C_Proliferation | 1.2 ± 0.23 |
| BE3C_uPAR | 1.1 ± 0.012 |
| CASM3C_SAA | 1.094 ± 0.0048 |
| 4H_Pselectin | 1.56 ± 0.019 |
| CASM3C_MCP1 | 1 ± 0.016 |

same assay, conditions: 40 µM

| Target | BioMAP readout fold decrease |
| --- | --- |
| 4H_Eotaxin3 | 4.62 ± 0.098 |
| LPS_IL8 | 1.02 ± 0.053 |
| LPS_MCP1 | 2.69 ± 0.19 |
| hDFCGF_SRB | 2.06 ± 0.21 |
| CASM3C_MIG | 1.03 ± 0.015 |
| SAg_MCP1 | 4.61 ± 0.68 |
| CASM3C_IL6 | 0.752 ± 0.0092 |
| LPS_Eselectin | 1.91 ± 0.12 |
| LPS_IL1a | 1.56 ± 0.039 |
| CASM3C_TissueFactor | 1.22 ± 0.015 |
| LPS_SRB | 1.87 ± 0.066 |
| hDFCGF_IL8 | 0.9866 ± 0.0065 |
| 3C_MIG | 1.09 ± 0.016 |
| 3C_IL8 | 1.132 ± 0.0075 |
| CASM3C_MCSF | 2.01 ± 0.034 |
| BE3C_tPA | 1.59 ± 0.073 |

| Target | BioMAP readout fold decrease |
| --- | --- |
| KF3CT_IP10 | 7.16 ± 0.78 |
| CASM3C_Thrombomodulin | 1.23 ± 0.078 |
| BE3C_PAI1 | 1.91 ± 0.13 |
| SAg_Eselectin | 3.92 ± 0.27 |
| SAg_CD69 | 3.2 ± 0.15 |
| LPS_MCSF | 2.21 ± 0.14 |
| 3C_Thrombomodulin | 0.984 ± 0.054 |
| BE3C_MMP1 | 0.854 ± 0.0042 |
| LPS_VCAM1 | 3.55 ± 0.13 |
| KF3CT_MMP9 | 4.32 ± 0.16 |
| CASM3C_Proliferation | 2.76 ± 0.16 |
| BE3C_uPAR | 1.26 ± 0.022 |
| CASM3C_SAA | 1.72 ± 0.1 |
| 4H_Pselectin | 1.75 ± 0.032 |
| CASM3C_MCP1 | 0.9734 ± 0.002 |
